# Assay results reported in PubChem BioAssay (EPA / NIEHS).
# Calls of active or inactive are those of the source. The calls were made as follows: active = hit-call score of the fitted dose curve at least 0.9, where 1 is the maximum; inactive = score below 0.9.
# What was measured:
# Conditions in all cases: mRNA level, 48 h; actives raise or lower the signal
# [1] = read-out: Bcl-2 (BAD) gene, BAD (gene 572); experiment: LTEA_HepaRG_BAD: Life Technologies and Expression Analysis (LTEA) Assay for Bcl-2 (BAD) gene using HepaRG (AID 2283469)
# In short: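 BAD transcript change, measured by qRT-PCR against three housekeeping genes and fitted in both directions relative to 0.5% DMSO, after 48 h chemical treatment of human HepaRG liver cells at concentrations up to 100 uM.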
# [2] = read-out: Bcl-2 (BAX) gene, BAX (gene 581); experiment: LTEA_HepaRG_BAX: Life Technologies and Expression Analysis (LTEA) Assay for Bcl-2 (BAX) gene using HepaRG (AID 2283470)
# In short: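 Concentration-response endpoint fitted in both directions relative to 0.5% DMSO vehicle. Human HepaRG cultures receive test chemicals for 48 h at up to 100 uM; BAX mRNA is quantified by qRT-PCR against housekeeping genes.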
# [3] = read-out: Alpha-fetoprotein (AFP) gene, AFP (gene 174); experiment: LTEA_HepaRG_AFP: Life Technologies and Expression Analysis (LTEA) Assay for Alpha-fetoprotein (AFP) gene using HepaRG (AID 2283472);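 as to AC50: AFP transcript by TaqMan qRT-PCR normalized to ACTB GAPDH and POLR2A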
# In short: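 After a 48 h plating period, cells are moved to serum-free induction medium and dosed in duplicate (100 uM maximum, half-log dilutions, 0.5% DMSO) for another 48 h. Total RNA goes to TaqMan qRT-PCR; AFP signal is housekeeping-normalized.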
# [4] = read-out: Apolipoprotein A-V (APOA5) gene, APOA5 (gene 116519); experiment: LTEA_HepaRG_APOA5: Life Technologies and Expression Analysis (LTEA) Assay for Apolipoprotein A-V (APOA5) gene using HepaRG (AID 2283474)
# In short: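 Human liver HepaRG cells are treated 48 h with test chemicals (100 uM top, half-log dilutions, 0.5% DMSO). APOA5 mRNA induction or loss is measured by qRT-PCR relative to vehicle.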
# [5] = read-out: Apoptosis regulator Bcl-2 (Homo sapiens) (UniProt P10415); experiment: LTEA_HepaRG_BCL2: Life Technologies and Expression Analysis (LTEA) Assay for Bcl-2 gene using HepaRG (AID 2283475);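 also: BCL2 transcript by TaqMan qRT-PCR normalised to ACTB GAPDH and POLR2A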
# In short: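 Expression change of BCL2 mRNA in HepaRG after 48 h dosing, quantified by TaqMan qRT-PCR against three endogenous controls. Concentration-response used eight points up to 100 uM, vehicle 0.5% DMSO.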
# [6] = read-out: Bcl-2 (BID) gene, BID (gene 637); experiment: LTEA_HepaRG_BID: Life Technologies and Expression Analysis (LTEA) Assay for Bcl-2 (BID) gene using HepaRG (AID 2283476)
# In short: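 Gain or loss of BID expression is fitted relative to 0.5% DMSO vehicle. Human HepaRG liver cells received a 48 h chemical exposure over an eight-point concentration range.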
# Caspase-3 (Homo sapiens) = Caspase-3 (Homo sapiens) (UniProt P42574); experiment: LTEA_HepaRG_CASP3: Life Technologies and Expression Analysis (LTEA) Assay for cysteine-aspartic acid protease (CASP3) using HepaRG (AID 2283477)
# In short: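 In HepaRG liver cells dosed for 48 h at up to 100 uM (eight-point, duplicate), CASP3 expression changes are scored by qRT-PCR. Activity is fitted in both directions with 0.5% DMSO as baseline.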
# [7] = read-out: Cytochrome P450 (CYP24A1), CYP24A1 (gene 1591); experiment: LTEA_HepaRG_CYP24A1: Life Technologies and Expression Analysis (LTEA) Assay for Cytochrome P450 (CYP24A1) using HepaRG (AID 2283478)
# In short: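 Human liver HepaRG cultures receive each chemical for 48 h across an eight-point half-log series topping at 100 uM in 0.5% DMSO. Induction or suppression of CYP24A1 mRNA is scored relative to vehicle after housekeeping-gene normalization.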
# [8] = read-out: Cytochrome P450 (CYP1A2), CYP1A2 (gene 1544); experiment: LTEA_HepaRG_CYP1A2: Life Technologies and Expression Analysis (LTEA) Assay for Cytochrome P450 (CYP1A2) using HepaRG (AID 2283479);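 as to AC50: TaqMan qRT-PCR transcript level normalized to ACTB GAPDH and POLR2A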
# In short: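 Assesses CYP1A2 mRNA in human HepaRG liver cells after 48 h chemical exposure at up to 100 uM. Values come from qRT-PCR with bidirectional curve fitting relative to DMSO.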
# [9] = read-out: cysteine-aspartic acid protease (CASP8), CASP8 (gene 841); experiment: LTEA_HepaRG_CASP8: Life Technologies and Expression Analysis (LTEA) Assay for cysteine-aspartic acid protease (CASP8) using HepaRG (AID 2283480)
# In short: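 HepaRG, 48 h exposure, duplicate wells; 8 conc, half-log from 100 uM, 0.5% DMSO. Serum-free induction medium. CASP8 mRNA by TaqMan qRT-PCR, norm. ACTB/GAPDH/POLR2A; gain/loss fitted vs DMSO.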
# [10] = read-out: Cytochrome P450 (CYP2B6), CYP2B6 (gene 1555); experiment: LTEA_HepaRG_CYP2B6: Life Technologies and Expression Analysis (LTEA) Assay for Cytochrome P450 (CYP2B6) using HepaRG (AID 2283481)
# In short: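 Using 48 h treatment of HepaRG cells in serum-free induction medium, concentrations spanned half-log steps from 100 uM in 0.5% DMSO vehicle. CYP2B6 mRNA induction or loss is scored by qRT-PCR against DMSO.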
# [11] = read-out: Cytochrome P450 2C19 (Homo sapiens) (UniProt P33261); experiment: LTEA_HepaRG_CYP2C19: Life Technologies and Expression Analysis (LTEA) Assay for CYP2C19 using HepaRG (AID 2283482)
# In short: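 Human HepaRG liver cells received test chemicals for 48 h (highest 100 uM, half-log dilutions in 0.5% DMSO). CYP2C19 mRNA induction or loss is read by multiplexed qRT-PCR and fitted in both directions versus vehicle.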
# CYP2C8 (gene 1558) = experiment: LTEA_HepaRG_CYP2C8: Life Technologies and Expression Analysis (LTEA) Assay for CYP2C8 using HepaRG (AID 2283483)
# In short: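 CYP2C8 mRNA induction or loss, by qRT-PCR normalized to ACTB/GAPDH/POLR2A, is read in HepaRG cells after 48 h treatment. Concentrations run from 100 uM down in half-log dilutions, with 0.5% DMSO as vehicle and baseline.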
# CYP2C9 (gene 1559) = experiment: LTEA_HepaRG_CYP2C9: Life Technologies and Expression Analysis (LTEA) Assay for CYP2C9 using HepaRG (AID 2283484)
# In short: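 Cells plated 48 h, switched to serum-free induction medium, then treated in duplicate for 48 h at eight concentrations (max 100 uM, 0.5% DMSO). RNA then analysed by qRT-PCR for CYP2C9; curves fitted in both directions relative to DMSO.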
# CYP2E1 (gene 1571) = experiment: LTEA_HepaRG_CYP2E1: Life Technologies and Expression Analysis (LTEA) Assay for CYP2E1 using HepaRG (AID 2283485)
# In short: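 Differentiated HepaRG cells were treated in duplicate for 48 h with chemicals in 0.5% DMSO, from 100 uM downward in half-log dilutions. RNA was then analysed by qRT-PCR for CYP2E1 induction or loss.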
# CYP4A11 (gene 1579) = experiment: LTEA_HepaRG_CYP4A11: Life Technologies and Expression Analysis (LTEA) Assay for CYP4A11 using HepaRG (AID 2283486)
# In short: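 Readout is CYP4A11 mRNA induction or suppression (qRT-PCR, ACTB/GAPDH/POLR2A normalization) in human HepaRG cells after 48 h chemical treatment, concentrations to 100 uM in 0.5% DMSO, fitted bidirectionally against vehicle.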
# [12] = read-out: Cytochrome P450 3A4 (Homo sapiens) (UniProt P08684); experiment: LTEA_HepaRG_CYP3A4: Life Technologies and Expression Analysis (LTEA) Assay for CYP3A4 using HepaRG (AID 2283487)
# In short: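 HepaRG, 48 h exposure, 8-pt CRC from 100 uM (half-log), 0.5% DMSO, duplicates; serum-free induction medium. Readout: CYP3A4 mRNA, qRT-PCR, ACTB/GAPDH/POLR2A normalization. Bidirectional fit vs DMSO.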
# [13] = read-out: DNA damage-inducible transcript 3 (DDIT3), DDIT3 (gene 1649); experiment: LTEA_HepaRG_DDIT3: Life Technologies and Expression Analysis (LTEA) Assay for DNA damage-inducible transcript 3 (DDIT3) using HepaRG (AID 2283488)
# In short: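 Changes in DDIT3 transcript, in either direction relative to 0.5% DMSO vehicle, were quantified by TaqMan qRT-PCR after 48 h chemical exposure of HepaRG cells at 8 concentrations, maximum 100 uM.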
# [14] = read-out: adenosine kinase (ADK) gene, ADK (gene 132); experiment: LTEA_HepaRG_ADK: Life Technologies and Expression Analysis (LTEA) Assay for adenosine kinase (ADK) gene using HepaRG (AID 2283471)
# In short: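 Read-out is ADK transcript level measured by qRT-PCR and normalised to three housekeeping genes. Cells are human HepaRG, dosed for 48 h at up to 100 uM in 0.5% DMSO. Gain or loss of signal is fitted against DMSO controls.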
# Apoptosis regulator Bcl-2 (Homo sapiens), sequence (P10415 whole entry, looked up): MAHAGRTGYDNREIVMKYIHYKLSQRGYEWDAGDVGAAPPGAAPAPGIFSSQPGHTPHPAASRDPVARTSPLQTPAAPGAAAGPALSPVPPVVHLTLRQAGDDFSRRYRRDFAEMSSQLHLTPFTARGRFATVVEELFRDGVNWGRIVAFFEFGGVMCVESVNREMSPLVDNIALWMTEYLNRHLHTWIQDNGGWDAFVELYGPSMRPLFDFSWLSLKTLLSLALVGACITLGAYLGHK
# Cytochrome P450 3A4 (Homo sapiens), sequence (P08684 whole entry, looked up): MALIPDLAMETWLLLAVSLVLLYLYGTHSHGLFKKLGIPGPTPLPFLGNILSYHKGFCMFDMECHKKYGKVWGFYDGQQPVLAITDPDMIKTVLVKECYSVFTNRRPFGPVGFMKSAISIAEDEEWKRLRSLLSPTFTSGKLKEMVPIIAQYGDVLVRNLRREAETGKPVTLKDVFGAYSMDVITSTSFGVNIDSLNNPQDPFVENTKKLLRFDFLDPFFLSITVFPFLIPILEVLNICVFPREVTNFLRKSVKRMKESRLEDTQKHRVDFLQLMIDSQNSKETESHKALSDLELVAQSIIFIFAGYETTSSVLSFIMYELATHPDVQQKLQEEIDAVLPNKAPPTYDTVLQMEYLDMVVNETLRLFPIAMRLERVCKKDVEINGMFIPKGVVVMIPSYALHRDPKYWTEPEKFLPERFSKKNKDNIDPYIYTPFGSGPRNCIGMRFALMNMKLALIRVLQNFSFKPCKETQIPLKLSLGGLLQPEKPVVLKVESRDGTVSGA
# Caspase-3 (Homo sapiens), sequence (P42574 whole entry, looked up): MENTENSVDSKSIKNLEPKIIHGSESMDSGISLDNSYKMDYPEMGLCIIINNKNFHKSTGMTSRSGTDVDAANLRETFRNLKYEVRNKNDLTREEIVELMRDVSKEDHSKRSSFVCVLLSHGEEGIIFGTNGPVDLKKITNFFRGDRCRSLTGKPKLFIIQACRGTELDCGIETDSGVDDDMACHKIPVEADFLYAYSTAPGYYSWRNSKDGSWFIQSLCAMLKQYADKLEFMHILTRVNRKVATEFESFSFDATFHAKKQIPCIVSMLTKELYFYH
# Cytochrome P450 2C19 (Homo sapiens), sequence (P33261 whole entry, looked up): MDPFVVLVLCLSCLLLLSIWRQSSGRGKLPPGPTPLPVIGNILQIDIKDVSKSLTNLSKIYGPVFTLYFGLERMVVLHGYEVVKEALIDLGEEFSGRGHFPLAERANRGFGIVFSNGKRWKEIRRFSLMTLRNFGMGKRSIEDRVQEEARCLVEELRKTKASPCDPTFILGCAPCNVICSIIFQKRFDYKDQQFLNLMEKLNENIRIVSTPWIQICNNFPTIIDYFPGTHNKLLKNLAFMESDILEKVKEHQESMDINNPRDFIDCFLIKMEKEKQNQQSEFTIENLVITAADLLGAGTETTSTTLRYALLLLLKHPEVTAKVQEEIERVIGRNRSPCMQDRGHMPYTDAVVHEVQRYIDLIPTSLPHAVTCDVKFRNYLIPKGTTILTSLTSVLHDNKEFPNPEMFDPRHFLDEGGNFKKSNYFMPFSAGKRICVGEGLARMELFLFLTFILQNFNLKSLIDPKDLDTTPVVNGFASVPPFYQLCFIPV
smiles,measurement,setting,value
CCOP(=S)(Oc1ccc([N+](=O)[O-])cc1)c1ccccc1 (stereo unspecified),outcome,[1],inactive
same,outcome,[2],inactive
same,AC50,[3],29.4 µM (active)
same,outcome,[4],inactive
same,outcome,[5],inactive
same,outcome,[6],inactive
same,outcome,Caspase-3 (Homo sapiens),inactive
same,outcome,[7],inactive
same,AC50,[8],24.2 µM (active)
same,outcome,[9],inactive
same,AC50,[10],1.05 µM (active)
same,AC50,[11],6.06 µM (active)
same,AC50,CYP2C8 (gene 1558),2.42 µM (active)
same,outcome,CYP2C9 (gene 1559),inactive
same,AC50,CYP2E1 (gene 1571),37.3 µM (active)
same,AC50,CYP4A11 (gene 1579),10.8 µM (active)
same,AC50,[12],4.84 µM (active)
same,outcome,[13],inactive
CCCCc1ccccc1,outcome,[1],inactive
same,outcome,[2],inactive
same,outcome,[3],inactive
same,outcome,[4],inactive
same,outcome,[5],inactive
same,outcome,[6],inactive
same,outcome,Caspase-3 (Homo sapiens),inactive
same,outcome,[7],inactive
same,AC50,[8],50 µM (active)
same,outcome,[9],inactive
same,outcome,[10],inactive
same,outcome,[11],inactive
same,outcome,CYP2C8 (gene 1558),inactive
same,outcome,CYP2C9 (gene 1559),inactive
same,outcome,CYP2E1 (gene 1571),inactive
same,outcome,CYP4A11 (gene 1579),inactive
same,outcome,[12],inactive
same,outcome,[13],inactive
[N-]=[N+]=[N-],outcome,[1],inactive
same,outcome,[2],inactive
same,AC50,[3],77.9 µM (active)
same,AC50,[4],50 µM (active)
same,AC50,[5],76.8 µM (active)
same,outcome,[6],inactive
same,outcome,Caspase-3 (Homo sapiens),inactive
same,outcome,[7],inactive
same,outcome,[8],inactive
same,outcome,[9],inactive
same,AC50,[10],88.3 µM (active)
same,outcome,[11],inactive
same,AC50,CYP2C8 (gene 1558),79.9 µM (active)
same,AC50,CYP2C9 (gene 1559),78.6 µM (active)
same,AC50,CYP2E1 (gene 1571),67.1 µM (active)
same,AC50,CYP4A11 (gene 1579),70.6 µM (active)
same,outcome,[12],inactive
same,AC50,[13],76.4 µM (active)
ClC1=C(Cl)C2(Cl)C3C(Cl)C(Cl)CC3C1(Cl)C2(Cl)Cl (stereo unspecified),outcome,[1],inactive
same,outcome,[2],inactive
same,AC50,[3],15.2 µM (active)
same,AC50,[4],50 µM (active)
same,outcome,[5],inactive
same,outcome,[6],inactive
same,outcome,Caspase-3 (Homo sapiens),inactive
same,outcome,[7],inactive
same,outcome,[8],inactive
same,outcome,[9],inactive
same,AC50,[10],0.994 µM (active)
same,AC50,[11],2.42 µM (active)
same,AC50,CYP2C8 (gene 1558),2.17 µM (active)
same,outcome,CYP2C9 (gene 1559),inactive
same,AC50,CYP2E1 (gene 1571),27.7 µM (active)
same,AC50,CYP4A11 (gene 1579),24.6 µM (active)
same,AC50,[12],4.39 µM (active)
same,AC50,[13],82.1 µM (active)
CCOS(=O)(=O)OCC,outcome,[1],inactive
same,outcome,[2],inactive
same,outcome,[14],inactive
same,outcome,[3],inactive
same,outcome,[4],inactive
same,outcome,[5],inactive
same,outcome,[6],inactive
same,outcome,Caspase-3 (Homo sapiens),inactive
same,outcome,[7],inactive
same,outcome,[8],inactive
same,outcome,[9],inactive
same,outcome,[10],inactive
same,outcome,[11],inactive
same,outcome,CYP2C8 (gene 1558),inactive
same,outcome,CYP2C9 (gene 1559),inactive
same,outcome,CYP2E1 (gene 1571),inactive
same,outcome,CYP4A11 (gene 1579),inactive
same,outcome,[12],inactive
same,outcome,[13],inactive
